Records with an inconclusive call do not appear. Entries that show only a call come without a potency. Calls of active or inactive are those of the source. Calls follow the shape of the dose curve; as a rule, active = well fitted inhibition curve with a large enough effect; inconclusive = small, poorly fitted or top-dose-only effect; inactive = no such curve, though single readings can be large or run the other way.
Potency is read from the fitted curve at half-maximal effect.

The nature of the assay: Acumen qHTS Assay for Inhibitors of the mTORC1 Signaling Pathway in WT MEF Cells: Hit Validation. Also: nearly all actives have a fitted effect of over 60% in size. To be noted: Acumen imaging; series mostly up to 37.3 µM. Summed up:
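Read-out is immunofluorescent phospho-rpS6 (Ser235/236) normalised to PI-stained cell number, reported as % active cells using a 7.5 nM rapamycin threshold. Cells: WT or Tsc2-/-, p53-/- MEFs, compound-exposed 24 h at 37C; PI count also tracks viability.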
(In qHTS, concentration-response curves come from the screen itself.)
As to `CCN(CC)CCOC(=O)c1ccc(NC(=O)c2nn(-c3ccc(C)cc3)c(=O)c3c2c2ccccc2n3C)cc1`, the Potency is 1.17 µM (active).

As for `CC(C)S(=O)(=O)c1oc(-c2cccs2)nc1S(=O)(=O)c1ccc(F)cc1`, the Potency was 0.826 µM (active). Regarding `Cc1c(C(=O)OC2CCC(C)CC2)[nH]c2c1C(=O)CC(c1ccc(F)cc1)C2` (stereo not given), the Potency result was “inactive”. As to `CC(=O)Nc1cccc(NC(=O)C(=O)NCCc2sc(-c3ccccc3)nc2C)c1`, the Potency was 7.36 µM (active). Turning to `COc1ccc(N(C)C(=O)c2cc(S(=O)(=O)N3CCc4ccccc43)cn2C)c(OC)c1`, the Potency result is “inactive”. As for `CCc1nnc(NC(=O)c2nc(S(=O)(=O)Cc3cccc(C)c3)ncc2Cl)s1`, the Potency is 5.21 µM (active).

Take `COc1ccc(C2=NS(=O)(=O)N(C)C(C(=O)Nc3ccc(OC(F)(F)F)cc3)=C2)cc1`: the Potency entry was “inactive”.

For the compound `CC(C)CCNC(=O)Nc1ccc2c(c1)N(C)C(=O)c1ccccc1S2`, the Potency result is “inactive”. The value for `O=C(Nc1cccc(NC(=O)c2ccccc2Cl)c1)c1cccc(Br)c1` was “inactive”; that for `COc1ccc(NC(=O)c2ccc3c(=O)n4nc(Nc5cc(C)ccc5C)sc4nc3c2)cc1` was 2.93 µM (active); that for `Cc1ccc(CN2C(=O)C(=O)c3cc(Br)cc(C)c32)cc1` was “inactive”. Consider `CC(C(=O)NCc1cccc(Br)c1)n1ncn2cccc2c1=O` (stereo not given), for which the Potency result was “inactive”. As to `CC(C)(C)c1ccc(-c2nc(S(=O)(=O)c3ccccc3)c(N3CCOCC3)o2)cc1`, the Potency entry is “inactive”. With `CCC1=Nc2cc(C(=O)NC3CCCC3)ccc2Sc2ccc(Cl)cc21`, the Potency was 2.07 µM (active). Regarding `CCNC(=O)c1c(NC(=O)c2nc(S(=O)(=O)CC)ncc2Cl)sc2c1CCCC2`, the Potency was 0.585 µM (active). In the case of `COc1ccc(-c2ccc(CCC(=O)O)n2-c2ccccc2O)cc1`, the Potency entry was “inactive”. Consider `CCOc1ccc(CCNC(=O)CCc2c(C)nc3cc(-c4ccccc4OC)nn3c2C)cc1`, for which the Potency entry was “inactive”. The entry for `COc1ccc(Cl)cc1NC(=O)CSc1nc(-c2ccco2)cc(C(F)(F)F)n1` is “inactive”; for `CCS(=O)(=O)c1oc(-c2ccc(F)cc2)nc1S(=O)(=O)c1ccc(Br)cc1` it is 4.65 µM (active).

`Cc1cccc(CSCCNC(=O)CN(c2ccccc2)S(=O)(=O)N(C)C)c1`: the Potency result is “inactive”. In the case of `COc1ccc(OC)c(NC(=O)c2nnn(CC(=O)Nc3ccc(C(C)C)cc3)c2N)c1`, the Potency result is “inactive”. On to `Cc1cccn2c(Nc3ccccc3)c(-c3cccs3)nc12`, for which the Potency entry is “inactive”.

On to `O=C(CCn1cnc2onc(-c3ccc(F)cc3)c2c1=O)Nc1ccc(F)c(Cl)c1`, for which the Potency result was “inactive”. Turning to `COc1ccc(CNC(=O)C2CCN(c3nc4ccc(C)cc4[nH]3)CC2)cc1`, the Potency result was “inactive”. The value for `Cc1cc(C)cc(C(=O)Nc2ccc(-c3nc4ncccc4o3)cc2)c1` was “inactive”; that for `O=S(=O)(NCC(c1ccco1)S(=O)(=O)c1cccs1)c1ccc(Cl)cc1` (stereo not given) was “inactive”. `Cc1ccc(NC(=O)CSc2nc(=O)cc(N)n2CCc2ccccc2)cc1`: the Potency result was “inactive”.

For the compound `O=C(/C=C/c1ccco1)Nc1ccc(Cl)c(-c2nc3cc(Cl)ccc3o2)c1`, the Potency entry was “inactive”. The value for `CCN(c1ccccc1)S(=O)(=O)c1cc(C(=O)Nc2ccc(Br)cc2)ccc1F` was 13.1 µM (active).

Take `CCc1ccc(NC(=O)CSc2nccn2C2CCCC2)cc1`: the Potency entry was “inactive”.

Consider `CCOc1ccc(NC(=O)N(Cc2c[nH]c3ccccc23)C2CCCCCC2)cc1`, for which the Potency entry is “inactive”. On to `CC(C)(C)C1CCc2c(sc(NC(=O)C3c4ccccc4Oc4ccccc43)c2C(N)=O)C1` (stereo not given), for which the Potency result was “inactive”.

Regarding `CCc1ccc(CN(Cc2ccco2)C(=O)c2cc(-c3ccc(C)c(F)c3)on2)cc1`, the Potency result is “inactive”.

As to `CC1C(=O)Nc2ccc(S(=O)(=O)Nc3ccccc3Br)cc2NC1=O` (stereo not given), the Potency result is “inactive”.

As to `COc1ccc(NC(=O)c2ccco2)cc1NC(=O)COc1ccccc1Cl`, the Potency entry is “inactive”. With `CCCSc1oc(-c2ccco2)nc1S(=O)(=O)c1ccc(Br)cc1`, the Potency result was “inactive”.

Consider `Cc1ccccc1CS(=O)(=O)c1ncc(Cl)c(C(=O)Nc2nnc(C(C)C)s2)n1`, for which the Potency was 11.7 µM (active). With `Cc1ccccc1CN1C(=O)C(O)(CC(=O)c2cccc(Br)c2)c2ccccc21` (stereo not given), the Potency result was “inactive”. Turning to `Cc1ccc(S(=O)(=O)c2nnn3c2nc(NCc2cccs2)c2sccc23)cc1`, the Potency result was “inactive”. Regarding `COc1ccccc1CNC(=O)CCCn1c(=O)c2cccn2c2ccccc21`, the Potency entry was “inactive”.
